Some test systems named below: DU-145 prostate; K-562 leukemia; MDA-MB-231 breast; RXF 393 renal; SF-268 CNS; SF-295 CNS; SF-539 CNS; UACC-257 melanoma; M14 melanoma; HCT-15 colon; HT29 colon; SNB-75 CNS; SNB-19 CNS; U251 CNS; PC-3 prostate; SK-MEL-5 melanoma; UACC-62 melanoma; LOX IMVI melanoma; SK-MEL-28 melanoma.
What all share (experiment): NCI-60 one-dose screen, 48 h (100 = growth as untreated, 0 = no growth, -100 = all killed)
What all share (settings): 10 µM

The panel holds about 83,000 compounds, 20% with a hit somewhere; the sample as a whole holds those more often.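 Plates (96-well) were seeded with cells, treated with compound at one concentration, and incubated for 48 hours before percent growth was determined.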 A number with no mark means an inactive call. Activity calls are given as the source filed them. Rule for the calls: active = growth percent below 10; inactive = the rest.

For `COc1cc(NS(C)(=O)=O)ccc1Nc1c2ccc(Cl)cc2nc2c(OC)cccc12`, the growth in the assay with DU-145 prostate is -43.6% (active); in the assay with K-562 leukemia, 13.4%; in the assay on MDA-MB-231 breast, 62.6%; in the assay with RXF 393 renal, -11.3% (active); with SF-268 CNS, 9.76% (active); in the assay with SF-295 CNS, 14.5%. In addition, the growth was -53.8% (active) in the assay on SF-539 CNS; 34.2% in the assay on UACC-257 melanoma; 14.1% with M14 melanoma; -15.4% (active) in the assay on HCT-15 colon; -37.3% (active) in the assay on HT29 colon; -13.4% (active) with SNB-75 CNS. Also, the growth in the assay with SNB-19 CNS was 32.8%; with U251 CNS, 5.31% (active); in the assay with PC-3 prostate, 31.9%; in the assay with SK-MEL-5 melanoma, 0.832% (active); in the assay with UACC-62 melanoma, -8.98% (active); in the assay with LOX IMVI melanoma it was -58.7% (active). The growth in the assay on SK-MEL-28 melanoma is 52.4%.

With `N#CC1C=Cc2c(ccc3ccccc23)N1C(=O)c1ccccc1` (configuration not stated), the growth was -2.67% (active) in the assay on DU-145 prostate; 17.2% with K-562 leukemia; 24.4% in the assay on MDA-MB-231 breast; 5.17% (active) in the assay on RXF 393 renal; 27.2% with SF-268 CNS; -19.4% (active) with SF-295 CNS. Besides, the growth in the assay with SF-539 CNS is -7% (active); in the assay with UACC-257 melanoma, 70.3%; with M14 melanoma, 7.78% (active); in the assay with HCT-15 colon, 20.6%; in the assay on HT29 colon, 8.15% (active); with SNB-75 CNS it was 22%. Also, the growth is 43.3% in the assay with SNB-19 CNS; 24% with U251 CNS; 32.6% in the assay with PC-3 prostate; 12.7% in the assay on SK-MEL-5 melanoma; 37.7% in the assay with UACC-62 melanoma; 27.5% in the assay on LOX IMVI melanoma. The growth with SK-MEL-28 melanoma is 48.9%.

As to `Cc1ccc2nc3[nH]c(=O)[nH]c(=O)c3c(N)c2c1`, the growth is 77.2% in the assay on DU-145 prostate; 96.2% in the assay on K-562 leukemia; 95.8% in the assay with MDA-MB-231 breast; 77.7% in the assay on RXF 393 renal; 88.5% with SF-268 CNS; 90.9% in the assay on SF-295 CNS. Further, the growth was 92.3% in the assay on SF-539 CNS; 88.9% with UACC-257 melanoma; 96% in the assay with M14 melanoma; 84% in the assay on HCT-15 colon; 83.3% in the assay with HT29 colon; 90% in the assay with SNB-75 CNS. The growth is 86.2% in the assay on SNB-19 CNS; 89.1% in the assay with U251 CNS; 85.6% in the assay with PC-3 prostate; 84% with SK-MEL-5 melanoma; 47.3% with UACC-62 melanoma; 75.2% with LOX IMVI melanoma. The growth in the assay with SK-MEL-28 melanoma is 98.3%.

`COC1OC2COC(c3ccccc3)OC2C(=O)C1NC(=O)c1ccccc1` (configuration not stated): the growth is 95.6% with DU-145 prostate; 127% with K-562 leukemia; 94.1% with MDA-MB-231 breast; 122% in the assay with RXF 393 renal; 99.1% in the assay on SF-268 CNS; 88.5% in the assay with SF-295 CNS. Also, the growth was 101% in the assay on SF-539 CNS; 104% in the assay with UACC-257 melanoma; 99.8% in the assay with M14 melanoma; 101% in the assay with HCT-15 colon; 105% in the assay on HT29 colon; 83% in the assay with SNB-75 CNS. In addition, the growth with SNB-19 CNS is 94.9%; in the assay on U251 CNS, 109%; in the assay on PC-3 prostate, 85%; in the assay with SK-MEL-5 melanoma, 108%; in the assay on UACC-62 melanoma, 93.7%; in the assay with LOX IMVI melanoma it was 90.1%. Further, the growth in the assay with SK-MEL-28 melanoma was 109%.

In the case of `C/C(=N\NC(N)=S)C(C)(C)O`, the growth in the assay on DU-145 prostate is 93.2%; in the assay on K-562 leukemia it was 37.1%; in the assay on MDA-MB-231 breast, 77.8%; in the assay with RXF 393 renal, 96.2%; in the assay on SF-268 CNS, 95.9%; with SF-295 CNS, 79.5%. The growth in the assay with SF-539 CNS was 102%; with UACC-257 melanoma, 32.6%; in the assay with M14 melanoma it was 92%; in the assay on HCT-15 colon, 101%; in the assay with HT29 colon, 61%; in the assay with SNB-75 CNS, 91.2%. For the same compound, the growth in the assay on SNB-19 CNS is 106%; with U251 CNS, 88.1%; with PC-3 prostate it was 90.1%; with SK-MEL-5 melanoma, 101%; in the assay with UACC-62 melanoma, 103%; in the assay with LOX IMVI melanoma, 95.1%. In addition, the growth in the assay with SK-MEL-28 melanoma is 98.5%.

As to `CCCCCN(CCCCC)C(C)C(O)c1ccc2cc(Cl)c3ccccc3c2c1` (configuration not stated), the growth in the assay on DU-145 prostate is 109%; in the assay on K-562 leukemia, 81.4%; with MDA-MB-231 breast, 92.7%; with RXF 393 renal, 97.5%; with SF-268 CNS, 102%; with SF-295 CNS it was 82.7%. Besides, the growth in the assay on SF-539 CNS is 104%; in the assay with UACC-257 melanoma, 97.7%; in the assay with M14 melanoma, 93.1%; in the assay with HCT-15 colon, 93.1%; with HT29 colon it was 55.5%; in the assay with SNB-75 CNS, 93.8%. The growth with SNB-19 CNS was 104%; with U251 CNS, 90%; in the assay with PC-3 prostate, 80.6%; with SK-MEL-5 melanoma, 89.9%; in the assay on UACC-62 melanoma it was 88.2%; with LOX IMVI melanoma, 94.3%. Also, in the assay on SK-MEL-28 melanoma, the growth was 108%.

For `CCOC(=O)C(CCC1=NC(C)(C)CC(C)O1)C(=O)OCC` (configuration not stated), the growth with DU-145 prostate was 10.4%; with K-562 leukemia, 85%; with MDA-MB-231 breast it was 106%; in the assay with RXF 393 renal, 85%; in the assay with SF-268 CNS, 98%; with SF-295 CNS, 74.5%. In addition, the growth in the assay on SF-539 CNS was 102%; in the assay on UACC-257 melanoma, 105%; in the assay on M14 melanoma, 84%; in the assay on HCT-15 colon, 46%; in the assay with HT29 colon, 32%; with SNB-75 CNS, 104%. The growth is 106% in the assay on SNB-19 CNS; 82.3% with U251 CNS; 76.3% in the assay with PC-3 prostate; 108% in the assay with SK-MEL-5 melanoma; 93.3% in the assay with UACC-62 melanoma; 90.1% with LOX IMVI melanoma. For the same compound, the growth in the assay on SK-MEL-28 melanoma was 107%.

In the case of `C#CCNCCCN1C(=O)c2ccc3c4c(ccc(c24)C1=O)C(=O)N(CCCNCC#C)C3=O`, the growth with DU-145 prostate is -98.8% (active); with K-562 leukemia, -4.82% (active); in the assay on MDA-MB-231 breast, 0.356% (active); in the assay with RXF 393 renal, -91.4% (active); with SF-268 CNS, -26.4% (active); in the assay on SF-295 CNS it was -82.9% (active). Further, the growth with SF-539 CNS was -97% (active); in the assay on UACC-257 melanoma, -87.8% (active); in the assay with M14 melanoma, -91% (active); in the assay with HCT-15 colon, -82.3% (active); in the assay with HT29 colon, -8.76% (active); in the assay with SNB-75 CNS it was -98.7% (active). Further, the growth in the assay on SNB-19 CNS is -88.6% (active); in the assay with U251 CNS, -76.6% (active); in the assay with PC-3 prostate, -28% (active); with SK-MEL-5 melanoma, -98.7% (active); in the assay on UACC-62 melanoma, -75.8% (active); in the assay with LOX IMVI melanoma it was -94.4% (active). The growth in the assay with SK-MEL-28 melanoma is -81.8% (active).

For the origin of these results see PubChem BioAssay (NCI).
